Test results as given in PubChem BioAssay (NCI).
Values joined by “and” are separate entries in the source; they are usually repeats but may differ in a detail not shown here. Equal entries are not always repeated. About 83,000 compounds went through this panel and 20% of them were active in at least one assay; those are over-represented in the sample as a whole.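 Interpretation: 100, growth as untreated; towards 0, rising growth inhibition; 0, no net growth; 0 to -100, cell death. Compounds scoring below 10 were considered active.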 Active and inactive are the calls of the source. Where a SMILES comes first, the peptide text is derived from it. The star is where a group is joined. Trt = c1ccc(C(c2ccccc2)(c2ccccc2)*)cc1; Cbz = O=C(OCc1ccccc1)*

Tests used:
Test in all cases: NCI-60 one-dose screen, 48 h (100 = growth as untreated, 0 = no growth, -100 = all killed)
Details in all cases: 10 µM unless noted
[1] = system: HCT-15 colon
[2] = system: HT29 colon
[3] = system: SNB-75 CNS
[4] = system: SNB-19 CNS
[5] = system: U251 CNS
[6] = system: PC-3 prostate
[7] = system: SK-MEL-5 melanoma
[8] = system: UACC-62 melanoma
[9] = system: LOX IMVI melanoma
[10] = system: SK-MEL-28 melanoma

Compound	growth [1]	growth [2]	growth [3]	growth [4]	growth [5]	growth [6]	growth [7]	growth [8]	growth [9]	growth [10]
N#CSCc1ccc(Cl)c(CSC#N)c1	18% (inactive)	6.14% (active)	25.4% (inactive)	61.5% (inactive)	61% (inactive)	25.5% (inactive)	19.8% (inactive)	57.3% (inactive)	19.9% (inactive)	68.6% (inactive)
CCC(c1cccc(O)c1)C(CC)c1cccc(O)c1 (stereo not given)	49% (inactive)	42% (inactive)	42.7% (inactive)	71.2% (inactive)	45.5% (inactive)	56.4% (inactive)	32.3% (inactive)	30.1% (inactive)	57.8% (inactive)	63.2% (inactive)
CNc1ccc2c(c1)c1ccccc1n2C	104% (inactive)	115% (inactive)	98.7% (inactive)	111% (inactive)	95.9% (inactive)	96% (inactive)	101% (inactive)	100% (inactive)	99.9% (inactive)	117% (inactive)
Oc1c(Br)c(Br)c(O)c(Br)c1Br	11% (inactive)	129% (inactive)	120% (inactive)	106% (inactive)	114% (inactive)	105% (inactive)	102% (inactive)	93.3% (inactive)	90.9% (inactive)	92.8% (inactive)
N[C@H](C(=O)O)[C@@H]1CC(Cl)=NO1	15.9% [20 µM] (inactive)	17.3% [20 µM] (inactive)	27.3% [20 µM] (inactive)	30.6% [20 µM] (inactive)	26.8% [20 µM] (inactive)	31% [20 µM] (inactive)	11.4% [20 µM] (inactive)	22.4% [20 µM] (inactive)	13.2% [20 µM] (inactive)	34.7% [20 µM] (inactive)
NC(=O)/C=C/C(=O)c1c(Cl)cccc1Cl	-61.2% (active)	-39.6% (active)	-99.5% (active)	9.41% (active)	-59.1% (active)	-96% (active)	-94.5% (active)	-71.1% (active)	-43.5% (active)	-99.1% (active)
CC(C)(C)CC(C)(C)c1ccc(OCCSC(=N)N)cc1	1.48% (active)	2.71% (active)	77.7% (inactive)	87% (inactive)	12.3% (inactive)	72.2% (inactive)	27.9% (inactive)	66.5% (inactive)	8.68% (active)	-72.7% (active)
S=C(N/N=C/c1ccccn1)Nc1ccccn1	23.8% (inactive)	10.4% (inactive)	46.1% (inactive)	50.5% (inactive)	10.1% (inactive)	33.4% (inactive)	-22.2% (active)	1.53% (active)	5.96% (active)	21.5% (inactive)
N#CC1C(=O)SC2c3ccccc3C(=O)c3ccccc3C12 (stereo not given)	111% (inactive)	97.7% (inactive)	96.3% (inactive)	99.4% (inactive)	92% (inactive)	82.1% (inactive)	97.2% (inactive)	89.2% (inactive)	95.3% (inactive)	112% (inactive)
O=C1C=CC(=O)N1C1c2ccccc2-c2ccccc21	61.6% (inactive)	92.9% (inactive)	74.9% (inactive)	105% (inactive)	92.8% (inactive)	94.1% (inactive)	105% (inactive)	102% (inactive)	93.9% (inactive)	104% (inactive)
COc1ccccc1OC(=O)Oc1ccccc1OC	110% (inactive) and 95.2% (inactive)	102% (inactive) and 95.7% (inactive)	97.8% (inactive) and 90.8% (inactive)	104% (inactive)	111% (inactive) and 106% (inactive)	102% (inactive) and 81.8% (inactive)	100% (inactive)	100% (inactive) and 96.4% (inactive)	107% (inactive) and 95% (inactive)	110% (inactive) and 106% (inactive)
O=C(Oc1cccc2cccnc12)c1ccccc1	77.6% (inactive) and 101% (inactive)	87.1% (inactive) and 99.8% (inactive)	85.4% (inactive) and 96.2% (inactive)	93.7% (inactive) and 108% (inactive)	82.8% (inactive) and 113% (inactive)	81.1% (inactive) and 93.8% (inactive)	105% (inactive) and 100% (inactive)	97.6% (inactive) and 106% (inactive)	70% (inactive) and 100% (inactive)	82.4% (inactive) and 103% (inactive)
O[C@H]1[C@H]2c3cc4c(cc3CN3CCC(=C[C@@H]1O)[C@H]23)OCO4	21.6% (inactive)	18.5% (inactive)	23% (inactive)	28.9% (inactive)	22.5% (inactive)	34.2% (inactive)	14.2% (inactive)	62% (inactive)	0.731% (active)	20.7% (inactive)
COc1ccc2nc3cc(Cl)ccc3c(NCCNc3c4ccc(Cl)cc4nc4ccc(OC)cc34)c2c1	-65.9% (active)	-65.7% (active)	-86.8% (active)	-87.7% (active)	-84% (active)	-63% (active)	-96.5% (active)	-88.4% (active)	-84.9% (active)	-86.4% (active)
N#CSCC(=O)c1ccc(Cl)cc1	18.1% (inactive)	-19.4% (active)	33% (inactive)	81.9% (inactive)	31.9% (inactive)	45.5% (inactive)	35.3% (inactive)	51.5% (inactive)	12.3% (inactive)	73.4% (inactive)
COC(=O)C(CSC(c1ccccc1)(c1ccccc1)c1ccccc1)NC(=O)C(CC(N)=O)NC(=O)OCc1ccccc1 (stereo not drawn) (Cbz-Asn-Cys(Trt)-OMe; configuration not given here)	13.7% (inactive)	33.7% (inactive)	20.3% (inactive)	56.2% (inactive)	50.2% (inactive)	36.9% (inactive)	14.1% (inactive)	-11.7% (active)	-12% (active)	24.4% (inactive)
Cc1ccc(N=C=C(c2ccccc2)c2ccccc2)cc1	67.6% (inactive)	97.6% (inactive)	78.1% (inactive)	85.2% (inactive)	81.5% (inactive)	66.9% (inactive)	89.3% (inactive)	84.6% (inactive)	5.05% (active)	106% (inactive)
COc1cc(/C=C(/C)C[N+](=O)[O-])ccc1O	46.1% (inactive)	101% (inactive)	78.4% (inactive)	97.8% (inactive)	92% (inactive)	93.8% (inactive)	101% (inactive)	83.6% (inactive)	47.5% (inactive)	54.3% (inactive)
O=C1OCc2cccc3cccc1c23	94.6% (inactive)	105% (inactive)	85.2% (inactive)	104% (inactive)	106% (inactive)	89.5% (inactive)	101% (inactive)	95.5% (inactive)	103% (inactive)	107% (inactive)
CCN(CC)CC(C)(C)C(=O)/C=C/c1ccc(Cl)c(Cl)c1	-34% (active)	-47.4% (active)	30% (inactive)	-30.1% (active)	-45.8% (active)	-33.8% (active)	0.295% (active)	-56.2% (active)	-82.4% (active)	-35.5% (active)
CN(Cc1cnc2nc(N)nc(N)c2n1)c1ccc(C(=O)NC(CCC(=O)O)C(=O)O)cc1 (stereo not given)	26.4% (inactive)	27.6% (inactive)	59.6% (inactive)	47.2% (inactive)	35.7% (inactive)	62.1% (inactive)	23.3% (inactive)	21.2% (inactive)	13.2% (inactive)	62.2% (inactive)
CCOc1ccc(-c2nc3ccc(-c4nc5ccc(N6CCN(C)CC6)cc5[nH]4)cc3[nH]2)cc1	23.7% (inactive)	-68.3% (active)	-90.2% (active)	-96.2% (active)	-98.1% (active)	-47.8% (active)	-96.7% (active)	-96.5% (active)	-88% (active)	-88.6% (active)
CNc1ccc(N)cc1	109% (inactive)	107% (inactive)	67.3% (inactive)	104% (inactive)	117% (inactive)	96.4% (inactive)	101% (inactive)	89.3% (inactive)	104% (inactive)	140% (inactive)
CCOC(=O)/C=C/c1ccc([N+](=O)[O-])o1	-3.85% (active)	36.7% (inactive)	98.7% (inactive)	97.2% (inactive)	82.6% (inactive)	93.4% (inactive)	69.1% (inactive)	32.6% (inactive)	-29.6% (active)	26.4% (inactive)
COC(=O)Nc1nc2ccc(C(=O)c3ccccc3)cc2[nH]1	30.2% (inactive) and 14.1% (inactive) and 15.8% (inactive)	4% (active) and 5.13% (active) and 2.8% (active)	8.68% (active) and 89.4% (inactive) and 23.9% (inactive)	33.6% (inactive) and 14.3% (inactive) and 33.1% (inactive)	23.7% (inactive) and 19.9% (inactive) and 16.9% (inactive)	30.5% (inactive) and 18.6% (inactive) and 16.7% (inactive)	8.39% (active) and 4.91% (active) and -9.41% (active)	47.8% (inactive) and 31.1% (inactive) and 37.4% (inactive)	37.6% (inactive) and 31.3% (inactive) and 31.1% (inactive)	48.9% (inactive) and 61.5% (inactive) and 55.6% (inactive)
Cc1ccc2nc(-[n+]3cc4ccccc4cc3C)ccc2c1	104% (inactive)	14.5% (inactive)	34.5% (inactive)	27.2% (inactive)	22.6% (inactive)	17.5% (inactive)	-27.5% (active)	30.7% (inactive)	46.6% (inactive)	43.1% (inactive)
